# Bioassay records deposited in PubChem by National Center for Advancing Translational Sciences (NCATS).
# The list is not random: actives were taken first. Their share in the collection is about 7.5%.
# NPC1 prom act: activates the NPC1 promoter; Huh7 NPC1 promoter luciferase reporter, 24 h; Potency, µM (top dose mostly 9.22 µM), inactives show at the top dose activation, most hits filed as activators; actives 2.4% (n = 320,000); further: % of control where 0% means no effect; nearly all actives have a fitted effect of over 60% in size
#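 Quantitative HTS used a cell-based reporter: Huh7 cells stably bearing the NPC1 promoter upstream of luciferase were treated with compounds for 24 h, and promoter activation was read as luminescence.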
# KinaseGlo FLuc: counter-screen: inhibitors of Kinase-Glo firefly luciferase; Kinase-Glo luciferase, ATP luminescence, 8 min; Potency, µM (top dose mostly 38.3 µM), for inactives: top-dose activity change, negative = inhibition, actives largely listed as inhibitors; actives 0.28% (n = 200,000); further: on the % scale 0 is the no-effect control and ±100 the full control effect; nearly all actives have a fitted effect of over 60% in size
#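 Inhibition of Kinase-Glo luciferase light generation was assessed at 10 uM ATP in pH 7.2 imidazole buffer, with luminescence measured after eight minutes at ambient temperature.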
# ELG1 genotox: inducers of genotoxicity in HEK293T ELG1-luciferase cells; HEK293T ELG1-luciferase reporter, luminescence, 16 h; Potency, µM (series often up to 46 µM), without a hit: at the top dose activity change, positive = activation, hits mostly activators; actives 1.3% (n = 330,000); further: % of control where 0% means no effect; nearly all actives have a fitted effect of over 60% in size
#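 16 hr compound incubation (37 °C, 5% CO2) of HEK293T cells carrying luciferase-tagged ELG1; luciferase then measured by ONE-Glo luminescence after 30 min at RT.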
# FLuc counter: firefly luciferase modulation, counter-screen for miR-21 project | P08659 | purified FLuc, Km substrates, luminescence inhibition | Potency, µM (series often up to 57.5 µM), for inactives: at the highest dose activity change, negative = inhibition, actives largely listed as inhibitors | actives 6.9% (n = 360,000) | AID 588342;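 further: plate controls were vehicle for no effect and reference inhibitor for full effect; nearly all actives have a fitted effect of over 55% in size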
# Target sequence (P08659 whole entry, looked up): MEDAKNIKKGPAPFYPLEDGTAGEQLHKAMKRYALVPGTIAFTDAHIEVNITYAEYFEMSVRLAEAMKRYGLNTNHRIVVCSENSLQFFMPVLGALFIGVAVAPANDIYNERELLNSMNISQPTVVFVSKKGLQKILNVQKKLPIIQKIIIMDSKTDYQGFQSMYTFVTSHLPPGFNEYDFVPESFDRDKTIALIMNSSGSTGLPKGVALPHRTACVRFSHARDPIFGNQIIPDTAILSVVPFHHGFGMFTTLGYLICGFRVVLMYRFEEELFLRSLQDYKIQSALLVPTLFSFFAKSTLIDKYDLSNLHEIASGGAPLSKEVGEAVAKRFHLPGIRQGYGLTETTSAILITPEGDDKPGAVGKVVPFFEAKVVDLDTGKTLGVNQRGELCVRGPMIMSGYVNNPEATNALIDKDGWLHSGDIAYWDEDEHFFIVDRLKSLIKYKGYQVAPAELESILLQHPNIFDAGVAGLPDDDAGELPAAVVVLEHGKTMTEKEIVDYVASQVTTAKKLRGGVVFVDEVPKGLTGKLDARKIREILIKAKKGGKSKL
#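 Biochemical qHTS of compounds, final roughly 60 µM downward over six points, against 10 nM purified firefly luciferase using Km concentrations of substrates (10 uM D-luciferin, 10 uM ATP) in Tris acetate pH 7.5 buffer; luminescence output.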
# SMN2 splice up: enhancers of SMN2 splice variant expression; HEK293 SMN2-luciferase splicing reporter, luminescence, 30-36 h; Potency, µM (series often up to 46.1 µM), without a hit: top-dose activity change, positive = activation, usual class: activators; actives 2.8% (n = 210,000); further: % of control where 0% means no effect; nearly all actives have a fitted effect of over 55% in size
#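 HEK293 cells carry an SMN2 […]–luciferase reporter in which exon 7 inclusion puts luciferase in frame. Cells were plated 10-12 h before compound addition, then incubated 30-36 h at 37C. ONE-Glo luminescence was read; sodium butyrate at 4.5 mM final served as control.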
# Rab9 prom act: activators of Rab9 promoter; Huh7 Rab9 promoter-luciferase reporter, luminescence, 24 h; Potency, µM (top dose mostly 9.22 µM), for inactives: at the highest dose activation, negative = inhibition, actives largely listed as activators; actives 2.8% (n = 320,000); AID 485297; further: % of control where 0% means no effect; nearly all actives have a fitted effect of over 60% in size
#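 Luminescence read-out: Huh7 cells stably expressing Rab9-luciferase, treated 24 h with compound at 37 °C, then lysed with luciferase reagent for 10 min at ambient before reading.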
# * marks the source's active call; other numbers are inactive results; u = inconclusive; x = no result given; [ ] = remark or other dose. The call rests on the fitted dose curve; in most records, active means well fitted curve in the direction sought with a large enough effect; inconclusive means small, poorly fitted or top-dose-only effect, or another doubt; inactive means no such curve, though single readings can be large; an effect the other way counts as inactive or inconclusive. Potency means the concentration at half of the fitted maximal effect.
SMILES,NPC1 prom act,KinaseGlo FLuc,ELG1 genotox,FLuc counter,SMN2 splice up,Rab9 prom act
Nc1ccc2oc3ccccc3c2c1,u,1%,22%,u,11µM*,u
Cc1ccc(S(=O)(=O)Nc2ccc3c(c2)C(=O)NC3=O)cc1[N+](=O)[O-],-2%,x,1%,2%,x,-2%
O=C(O)c1ccc(NS(=O)(=O)Cc2ccccc2)cc1,x,-6%[7.66 µM],x,x,-3%[9.22 µM],x
Clc1cc2c(c(CSC3=NCN(CC4CC4)CN3)c1)OCOC2,x,0%[7.66 µM],x,x,8%[9.22 µM],x
O=c1oc2ccccc2cc1-c1cn2cc(Cc3cc(Cl)ccc3Cl)sc2n1,x,x,x,0%,-2%,x
Cc1ccc(O)c(-c2cc(-c3ccc(F)cc3)no2)c1,-33%,x,2.1µM*,0.95µM*,x,-33%
COc1ccccc1C(=O)Nc1nnc(-c2ccco2)s1,0%,2%,1.6µM*,2.7µM*,11µM*,u
CCn1nnnc1SCC(=O)c1ccc(C)cc1,u,-4%,u,15µM*,3%,u
O=C(CSc1nnc(NC(=O)Nc2ccccc2)s1)Nc1cccc(F)c1,x,x,x,1.5µM*,x,x
Cc1cccc(N=CC=C2OC(C)(C)C(C)(C)O2)c1,-4%,-1%,11%,u,-11%,-3%
O=C(C#Cc1ccccc1)Nc1ccc(F)cc1,16%,x,10%,12µM*,x,12%
COc1ccc2c(c1)-c1nc(/N=C/c3cccc(OC)c3O)sc1CC2,-1%,-4%,-2%,u,2%[1.84 µM],2%
O=C1/C(=C/c2cccnc2)Cc2ccc(Cl)cc21,6%,x,-2%,12µM*,x,5%
Cc1cc2nc(SC(C)C(=O)O)[nH]c2cc1C (stereo unspecified),-1%,2%,0%,21µM*,-3%,0%
COc1cccc(/C=N/Nc2nccnc2Cl)c1O,-18%,11µM*,2.6µM*,2.7µM*,-66%,-23%
Cc1ccc(-n2ncc3c(NC(C)c4ccccc4)ncnc32)cc1 (stereo unspecified),x,x,x,6µM*,x,x
CC(=O)c1cc2c(cc1NC(=O)c1ccco1)OCCO2,-6%,5%,0%,0%,15%,-5%
CN(C)/C=N/c1ncc(C(=O)c2ccc3ccccc3c2)s1,23%,0%,3%,24µM*,-29%,u
Cc1cccc(N(C)C(=O)C2CCC(CNS(=O)(=O)c3cccc4nsnc34)CC2)c1 (stereo unspecified),x,x,x,-3%,-40%,x
COc1cccc(-c2ccc(-c3noc(-c4ccccc4F)n3)c(OC)n2)c1,4%,1%,u,u,21%,-4%
CCOc1ccccc1NS(=O)(=O)c1ccc2c(c1)CC(C)N2C(=O)C1CC1 (stereo unspecified),x,x,x,-4%,x,x
Cc1nc2cc(-c3ccc(Cl)cc3)nn2c(C)c1CCC(=O)N1CCN(c2ccccc2)CC1,x,x,x,-13%,3%,x
CCOC(=O)c1ccc(NC(=O)/C(C#N)=C/c2ccc(OC)cc2)cc1,x,x,x,-1%,-3%,x
COC(=O)CSc1nc2cc3c(cc2cc1C#N)OCO3,0.89µM*,2%,u,-6%,10µM*,0.79µM*
COc1ccc(C(=O)N2CCC[C@@]3(CCN(Cc4ccc(C#N)cc4)C3)C2)cc1,x,-5%,x,x,-12%,x
SMILES,NPC1 prom act,KinaseGlo FLuc,ELG1 genotox,FLuc counter,SMN2 splice up,Rab9 prom act
COC(=O)c1ccc(NC(=O)c2cc(-c3ccncc3)nc3ccccc23)cc1,0%,x,-2%,-6%,x,-1%
COC(=O)c1c(NC(C)=O)c2c3c(sc2n1Cc1cc(C)ccc1C)CCCC3,x,x,x,-6%,x,x
O=c1cc(CCl)nc2sc3ccccc3n12,-8%,-8%,0%,0%,-3%,-2%
CC1CCc2sc(NC(=O)C3CC(Cl)=CCC3C(=O)O)c(C#N)c2C1 (stereo unspecified),-4%,0%,-1%,-21%,-7%,-2%
O=C(NCCO)C(=O)NCC1OCCCN1S(=O)(=O)c1cc(F)ccc1F (stereo unspecified),2%,x,0%,3%,x,-9%
O=C(N/N=C/c1ccccc1)c1c(O)c2ccccc2[nH]c1=O,1.8µM*,-4%,13%,u,3.5µM*,1.4µM*
CCCCc1cc(=O)oc2cc(OCC(=O)Nc3ccccn3)ccc12,u,x,13µM*,21µM*,x,4.5µM*
COc1ccc(NC(=O)c2cccs2)cc1O,u,u,u,15µM*,u,u
COc1ccc(-n2c(=O)c3sc4ccccc4c3n(C)c2=O)cc1,x,x,x,0%,2%,x
CCOC(=O)c1cnc2c(C)c(Cl)ccc2c1Nc1ccc(N2CCOCC2)cc1,x,x,x,0%,5%,x
Cc1oc(-c2ccc(C(=O)N(C)Cc3ccccc3)cc2)nc1CN1CCc2ccccc21,x,x,x,-5%,x,x
COc1cccc(C(=O)Nc2ccc(C(=O)O)cc2)c1,6%,x,1%,u,x,0%
COc1ccc(Cc2nnc(N/N=C/c3ccc(O)cc3)[nH]c2=O)cc1OC,-34%,3%,16%,-3%,-86%,-32%
COc1cccc(-c2ccc3c(N)c(C(=O)c4ccc(F)cc4)sc3n2)c1,x,x,x,-4%,-25%,x
COc1ccc(-n2cc(CN3CCCC3)c(-c3cccc(F)c3)n2)cc1,-3%,1%,-1%,u,x,-6%
O=C(N/N=C/c1sc2ccccc2c1O)c1ccccc1,-27%,-3%,u,17µM*,-107%,-30%
COc1ccc(-c2nc3c4ccccc4[nH]c(=O)n3n2)cc1,x,9%,x,8.5µM*,6%,x
COc1ccc(C(=O)c2coc3ccc(O)cc23)cc1,u,-4%,u,1.5µM*,u,5%
Cc1ccccc1Cn1cc(S(=O)(=O)c2ccc(F)cc2)c(=O)c2cc3c(cc21)OCO3,x,x,x,-2%,-2%,x
CCOc1ccc(-c2noc(CCC(=O)O)n2)cc1,-4%,-1%,6%,12µM*,11%,-13%
COc1ccc(C(=O)Nc2nnc(SCC(=O)Nc3ccc(NC(C)=O)cc3)s2)c(OC)c1,0.35µM*,x,u,0.085µM*,x,0.63µM*
CCCC(=O)Nc1ccc(-c2csc(-c3cccnc3)n2)cc1,13%,x,-4%,u,x,u
O=C(CNc1cccc2ccccc12)N/N=C/c1ccc[nH]1,-37%,x,7%,-2%,x,-44%
Cc1nn2cnnc2c(C)c1Cc1ccc(Cl)cc1,-7%,x,-3%,1%,x,-2%
Cc1ccc2nc(NC(=O)c3ccccc3F)sc2c1,0.32µM*,x,0.65µM*,0.48µM*,x,u
CC(=O)Nc1c(C(=O)Nc2ccccc2F)oc2ccccc12,x,x,x,-3%,9%,x
Cc1nc(N2CCN(C(=O)c3ccco3)CC2)nc2c1C(=O)CCC2,0.32µM*,x,0.46µM*,0.76µM*,x,0.1µM*
